Results from PubChem BioAssay AID1159580 (chemical genetic matrix, 2015).
Hit rate of the full screen: of about 5,500 compounds, about 2,000 (36%) were called active. Not shown: some 18% with an inconclusive outcome. No stated cut-off is given here; in the data, active means normalized growth mostly below about 0.91 (no sharp cut-off); inconclusive means no clear call, values can overlap the other calls; inactive means mostly above about 0.92. Some of the results follow.

Assay: chemical genetic growth profiling, strain panel (AID 1159580);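 further: tested at 20 µM; growth read once vehicle control cultures reached saturation at 30 °C; 1 = growth at the plate median or of vehicle wells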
Details: S. cerevisiae deletion strains, growth OD

Measured: normalized growth

O=S(=O)(O)O
inactive: locus YAL021C, strain ccr4, stronger effect = lower value 0.973 | locus YAL026C, strain drs2, stronger effect = lower value 0.983 | locus YAL030W, strain snc1, stronger effect = lower value 0.985 | locus YBL061C, strain skt5, stronger effect = lower value 0.975 | locus YBR009C, strain hhf1, stronger effect = lower value 0.991 | locus YBR023C, strain chs3, stronger effect = lower value 0.98 | locus YBR171W, strain sec66, stronger effect = lower value 0.961 | locus YBR231C, strain swc5, stronger effect = lower value 0.976 | locus YBR279W, strain paf1, stronger effect = lower value 0.985 | locus YCL011C, strain gbp2, stronger effect = lower value 0.965 | locus YCL016C, strain dcc1, stronger effect = lower value 0.981 | locus YCL061C, strain MRC1, stronger effect = lower value 0.993 | locus YCL069W, strain vba3, stronger effect = lower value 0.969 | locus YCR088W, strain abp1, stronger effect = lower value 0.956 | locus YDL005C, strain med2, stronger effect = lower value 0.954 | locus YDL040C, strain nat1, stronger effect = lower value 0.988 | locus YDR001C, strain nth1, stronger effect = lower value 0.987 | locus YDR069C, strain doa4, stronger effect = lower value 0.964 | locus YDR137W, strain rgp1, stronger effect = lower value 1.01 | locus YDR159W, strain sac3, stronger effect = lower value 0.985 | locus YDR195W, strain ref2 1 | locus YDR297W, strain sur2, stronger effect = lower value 0.976 | locus YDR334W, strain swr1, stronger effect = lower value 0.976 | locus YDR335W, strain msn5, stronger effect = lower value 0.978 | locus YDR392W, strain spt3, stronger effect = lower value 0.914 | locus YEL003W, strain gim4, stronger effect = lower value 0.988 | locus YEL037C, strain rad23, stronger effect = lower value 0.969 | locus YEL061C, strain CIN8 (second series), stronger effect = lower value 0.971 | locus YER015W, strain faa2, stronger effect = lower value 0.975 | locus YER016W, strain bim1, stronger effect = lower value 0.983 | locus YER111C, strain swi4, stronger effect = lower value 0.967 | locus YER155C, strain BEM2 (second series), stronger effect = lower value 0.976 | locus YFR010W, strain ubp6, stronger effect = lower value 0.973 | locus YGL167C, strain pmr1, stronger effect = lower value 0.973 | locus YGL173C, strain kem1, stronger effect = lower value 0.962 | locus YGL227W, strain vid30, stronger effect = lower value 0.961 | locus YGL240W, strain doc1, stronger effect = lower value 0.982 | locus YGL253W, strain hxk2, stronger effect = lower value 0.969 | locus YHR013C, strain ard1, stronger effect = lower value 0.96 | locus YHR027C, strain rpn1, stronger effect = lower value 0.978 | locus YHR030C, strain SLT2, stronger effect = lower value 1.04 | locus YHR079C, strain IRE1, stronger effect = lower value 1.06 | locus YHR142W, strain chs7, stronger effect = lower value 0.961 | locus YJL092W, strain hpr5, stronger effect = lower value 0.95 | locus YJL095W, strain BCK1 (second series), stronger effect = lower value 0.981 | locus YJL095W, strain BCK1, stronger effect = lower value 1.06 | locus YJL115W, strain asf1, stronger effect = lower value 0.981 | locus YJL129C, strain trk1, stronger effect = lower value 0.961 | locus YJL154C, strain vps35, stronger effect = lower value 0.977 | locus YJL164C, strain tpk1, stronger effect = lower value 0.983 | locus YJL166W, strain qcr8, stronger effect = lower value 0.977 | locus YJL187C, strain SWE1, stronger effect = lower value 0.981 | locus YJR066W, strain TOR1, stronger effect = lower value 0.967 | locus YKL160W, strain elf1, stronger effect = lower value 0.987 | locus YKR026C, strain gcn3, stronger effect = lower value 0.975 | locus YKR091W, strain srl3, stronger effect = lower value 0.977 | locus YLL001W, strain dnm1, stronger effect = lower value 0.992 | locus YLL026W, stronger effect = lower value 0.966 | locus YLL041C, strain sdh2, stronger effect = lower value 0.988 | locus YLR027C, strain aat2, stronger effect = lower value 0.985 | locus YLR113W, strain HOG1, stronger effect = lower value 0.992 | locus YLR221C, strain rsa3, stronger effect = lower value 0.979 | locus YLR258W, strain gsy2, stronger effect = lower value 0.98 | locus YLR262C, strain YPT6 (second series), stronger effect = lower value 1 | locus YLR320W, strain mms22, stronger effect = lower value 0.969 | locus YLR342W, strain FKS1, stronger effect = lower value 0.955 | locus YLR357W, strain rsc2, stronger effect = lower value 0.951 | locus YLR370C, strain arc18, stronger effect = lower value 0.965 | locus YLR384C, strain iki3, stronger effect = lower value 0.977 | locus YML120C, strain ndi1, stronger effect = lower value 0.979 | locus YMR058W, strain fet3, stronger effect = lower value 0.985 | locus YMR125W, strain sto1, stronger effect = lower value 0.944 | locus YMR129W, stronger effect = lower value 0.99 | locus YMR205C, strain PFK2, stronger effect = lower value 0.976 | locus YMR231W, strain pep5, stronger effect = lower value 0.956 | locus YNL071W, strain lat1, stronger effect = lower value 0.959 | locus YNL183C, strain NPR1, stronger effect = lower value 0.986 | locus YNL209W, strain ssb2, stronger effect = lower value 0.975 | locus YNL248C, strain rpa49, stronger effect = lower value 0.978 | locus YNL322C, strain KRE1 (second series), stronger effect = lower value 0.966 | locus YNR049C, strain mso1, stronger effect = lower value 0.983 | locus YOR001W, strain rrp6, stronger effect = lower value 0.964 | locus YOR070C, strain gyp1, stronger effect = lower value 0.974 | locus YOR080W, strain dia2, stronger effect = lower value 0.968 | locus YOR083W, strain WHI5, stronger effect = lower value 0.986 | locus YOR106W, strain vam3, stronger effect = lower value 0.934 | locus YOR231W, strain MKK1, stronger effect = lower value 1.02 | locus YOR265W, strain rbl2, stronger effect = lower value 0.981 | locus YOR270C, strain vph1, stronger effect = lower value 1 | locus YOR290C, strain snf2, stronger effect = lower value 0.982 | locus YPL051W, strain arl3, stronger effect = lower value 0.981 | locus YPL078C, strain atp4, stronger effect = lower value 0.982 | locus YPL106C, strain sse1, stronger effect = lower value 0.946 | locus YPL240C, strain hsp82, stronger effect = lower value 0.957 | locus YPL256C, strain CLN2, stronger effect = lower value 1.06
